Only some compounds are listed: those with a hit (about 2.7% of all), similar ones and a draw of the others.
PGC1a acetyl inh = inhibitors of PGC1a acetylation signal, primary screen, cell-based, U2OS, AlphaScreen, inhibitor mode. AlphaScreen anti-acetyl-lysine; with virally co-expressed GCN5 acetyltransferase. inhibition, % at 15.6 µM. actives 0.17% (n = 350,000). AID 651687, 2012;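 active = every replicate shows inhibition of at least 40%; inconclusive = mean inhibition at least 40% but some replicate below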;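 also: 0% = neutral control wells and 100% = positive control wells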
HIV Env fusion = inhibitors of HIV-1 Env-driven cell-cell fusion, primary screen, HeLa-JRFL effector, CEM21 target cells, luciferase; actives 1.1% (n = 360,000); inhibition, % at 12.3 µM; AID 651610, 2012;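 active = mean replicate inhibition score of at least 50 and every replicate individually at or above 50; inconclusive = only one of the two criteria met; inactive = mean below 50 and not all replicates reaching 50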;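 also: 0% = plate neutral controls and 100% = maraviroc near 300 nM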
GSIS activator = GLuc luminescence reporter in INS-1E cells, primary screen for activators of glucose-dependent secretion of insulin. INS-1E GLuc reporter insulin secretion, 2-3 h. activation, % at 16.6 µM. actives 0.61% (n = 370,000);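 active = lowest replicate activation of at least 40%, so every replicate reaches that level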;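 also: 0% = median of neutral control wells and 100% = median of IBMX positive control wells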
PAX8 reporter = inhibitors of PAX8-driven TPO luciferase reporter, primary screen, RMG-I cells, single concentration; SteadyGlo, 24 h; inhibition, % at 12.6 µM; AID 652154, 2013; actives 1.2% (n = 360,000);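 active = mean replicate inhibition at least 60% with every replicate also reaching 60%; inconclusive = only one of the two criteria is met; inactive = mean below 60% and not all replicates reaching 60%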;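 also: luciferase light reporting Pax8 driven TPO promoter activity; plate controls were median of neutral control wells for no effect and mitoxantrone controls for full effect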
EWS-Fli inh = EWS/Fli-driven NR0B1 reporter inhibitors, primary screen, A673 cells, NR0B1 luciferase, luminescence, MLPCN library; AID 651661, 2012; inhibition, % at 12.6 µM; actives 0.67% (n = 350,000); viability-normalised;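 active = mean inhibition of at least 50% after viability correction, with every replicate also passing that limit; inconclusive = mean reaches 50% but only one of two replicates passes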;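 also: firefly luciferase signal divided by Alamar Blue viability fluorescence both relative to DMSO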
CFTR F508del cor = F508del CFTR correction, initial screen, CFBE line, single point. activity (quench increase), % at 7.58 µM. actives 0.36% (n = 350,000). CFBE cells, YFP halide quenching; stimulated with forskolin plus potentiator P3; % fluorescence drop versus neutral controls. AID 720511, 2013;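 active = mean added fluorescence quench of at least 8% versus neutral control, with both replicates also reaching 8%; inconclusive = only one of the mean or replicate conditions met; inactive = mean below 8% and not both replicates reaching 8%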;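 also: cells transiently co-express mutant CFTR-F508del with the halide-sensitive YFP; corrector assay measuring rescue of mutant channel to the surface after 24 h compound exposure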
* marks the source's active call; other numbers are inactive results; [ ] = dose if it differs, or a comment.

COc1ccccc1NC(=O)N1CCN(c2cccc(C(F)(F)F)c2)CC1 was read as PGC1a acetyl inh -10, HIV Env fusion 4 and GSIS activator -38.
Screening Cc1cc(C2(c3ccc(O)c(C)c3)OC(=O)c3ccccc32)ccc1O returned GSIS activator -17, PAX8 reporter 32, EWS-Fli inh 18 and CFTR F508del cor -2.
C[C@H]1CN([C@@H](C)CO)C(=O)c2cc(C#CC3CCCCC3)cnc2O[C@H]1CN(C)CC1CC1 was read as PGC1a acetyl inh -14, HIV Env fusion 17[16.7 µM], GSIS activator -4, EWS-Fli inh 8 and CFTR F508del cor 2.
For Cc1ccc(-n2cc(CNCCCn3ccnc3C)c(-c3ccc(F)cc3)n2)cc1 the results were PGC1a acetyl inh -25, HIV Env fusion 14, GSIS activator 44*, PAX8 reporter -20, EWS-Fli inh 0 and CFTR F508del cor 2.
For CN(C)Cc1cn(CC[C@@H]2CC[C@H](N)[C@H](CO)O2)nn1 the results were PGC1a acetyl inh -2, HIV Env fusion 63*[16.7 µM], GSIS activator -4, PAX8 reporter 1, EWS-Fli inh -2 and CFTR F508del cor 0.
C[C@@H]1CCCCO[C@H](CN(C)S(=O)(=O)c2ccccc2)[C@@H](C)CN([C@@H](C)CO)C(=O)c2cc(NC(=O)Nc3cccc4ccccc34)ccc2O1 was read as PGC1a acetyl inh -3, HIV Env fusion -78[16.7 µM], GSIS activator -8, PAX8 reporter -5, EWS-Fli inh 11 and CFTR F508del cor 2.
CC(=Nc1ccccc1)C1=C(O)C(Cc2cccc(F)c2)NC1=O (stereo not given) was read as PGC1a acetyl inh -1, HIV Env fusion -31, GSIS activator 19, PAX8 reporter 45, EWS-Fli inh 40 and CFTR F508del cor -1.
For CC(C)[C@H](CO)N(Cc1cccc(F)c1)c1nc(Nc2cccc(Cl)c2)c2ncn(C(C)C)c2n1 the results were HIV Env fusion -4, PAX8 reporter 14, EWS-Fli inh -8 and CFTR F508del cor -2.
COc1ccc(S(=O)(=O)N[C@H]2CC[C@@H](CC(=O)N3CCC(Cc4ccccc4)CC3)O[C@@H]2CO)cc1 was read as PGC1a acetyl inh -3, GSIS activator -7 and CFTR F508del cor 0.
`CC(C(=O)NC(C)(C)C)n1c(C(c2ccccc2)c2ccccc2)nc2ccccc21` (stereo not given) gave HIV Env fusion 87*, GSIS activator -50, PAX8 reporter 10, EWS-Fli inh -6 and CFTR F508del cor 1.
`CC(=O)O[C@H]1C(=O)[C@@]2(C)[C@H]([C@H](OC(=O)c3ccccc3)[C@]3(O)C[C@H](OC(=O)[C@H](O)C(NC(=O)c4ccccc4)c4ccccc4)C(C)=C1C3(C)C)[C@]1(OC(C)=O)CO[C@@H]1C[C@@H]2O` (stereo not given in full) gave PGC1a acetyl inh -19, PAX8 reporter 36, EWS-Fli inh 66* and CFTR F508del cor 11*.
Screening COc1ccc(S(=O)(=O)Nc2ccc3c(c2)CC(=O)N([C@H](C)CO)C[C@@H](C)[C@H](CN(C)S(C)(=O)=O)O3)cc1 returned PGC1a acetyl inh -8, HIV Env fusion -73[16.7 µM], GSIS activator 9, PAX8 reporter -22, EWS-Fli inh -10 and CFTR F508del cor 0.
Screening COc1ccc(C#Cc2ccc([C@H]3[C@@H](CO)N4CCCCN(C(=O)Nc5cccc(F)c5)C[C@H]34)cc2)cc1 returned PGC1a acetyl inh -39, GSIS activator -2, PAX8 reporter 76*, EWS-Fli inh 29 and CFTR F508del cor -4.
For Cc1ccccc1-c1cnc2c(c1)C(=O)N([C@H](C)CO)C[C@@H](C)[C@H](CN(C)C(=O)CN(C)C)O2 the results were PGC1a acetyl inh -9, HIV Env fusion -38[16.7 µM], GSIS activator 15, EWS-Fli inh -6 and CFTR F508del cor 4.
For CC(C)NC(=O)NCC[C@H]1CC[C@@H](NC(=O)CCN2CCCCC2)[C@@H](CO)O1 the results were PGC1a acetyl inh 2, GSIS activator -11 and CFTR F508del cor 2.
CCn1nnc2cc(C(=O)NCCc3ccccc3F)ccc21 was read as HIV Env fusion -4, GSIS activator -5, PAX8 reporter 4, EWS-Fli inh 56* and CFTR F508del cor 1.
For C[C@H]1CCCCO[C@H](CN(C)C(=O)Nc2cccc3ccccc23)[C@@H](C)CN([C@@H](C)CO)C(=O)c2cc(NS(=O)(=O)c3ccc(Cl)cc3)ccc2O1 the results were PGC1a acetyl inh -7, HIV Env fusion 31[16.7 µM], GSIS activator 9, PAX8 reporter 82*, EWS-Fli inh 15 and CFTR F508del cor 1.
